# In PubChem BioAssay AID556 (SRMLSC, 2006):
# Among all 65,000 compounds or so, about 320 (0.49%) were called active.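 Rule for the calls: active = the 320 compounds with the highest percent inhibition in the single-dose primary screen, excluding strongly autofluorescent ones (cut at about 32% in these data); inactive = the rest, inconclusive results apart.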 The full list was thinned out, with actives kept by preference.
# System: diphosphomevalonate decarboxylase (Streptococcus pneumoniae D39)
# Test: S. pneumoniae DPM-DC inhibitors, primary screen, biochemical, PK/LDH-coupled NADH fluorescence (AID 556);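 for inhibition: kinetic rate of NADH fluorescence loss reporting ADP formed by the decarboxylase; 0% = full reaction rate with carrier and 100% = no-substrate background rate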
# Conditions: purified DPM-DC, at 10 µM
# [1] = stronger effect = higher value unless noted
# [2] = measured here: pilot screen trials, stronger effect = higher value
smiles,measurement,setting,value
Cc1ccc(OS(=O)Nc2cccc3nccnc23)cc1 (stereo not given),inhibition,[1],inactive
CCCCSc1nnc(-c2ccc(NC(=O)CC)cc2)n1C,inhibition,[1],6% (inactive)
CC1CCc2sc3nc(N4CCN(CCO)CC4)n4ncnc4c3c2C1 (stereo not given),inhibition,[1],inactive
N#Cc1c2c(c(N3CCN(CCO)CC3)n3c1nc1ccccc13)CCCC2,inhibition,[1],inactive
CCC(=O)N(Cc1cc2cc(OC)ccc2[nH]c1=O)c1ccccc1C,inhibition,[1],16% (inactive)
O=C(Cn1c(=O)n(Cc2ccco2)c(=O)c2ccccc21)NCC1CCCO1 (stereo not given),inhibition,[1],inactive
O=C(CSc1nc2ccccc2o1)N1CCN(c2ccc(Cl)cc2)CC1,inhibition,[1],"0.5% [measured here: pilot screen trials, stronger effect = higher value]"
same,outcome,[1],inactive
CC(CNC(=O)c1ccc(Br)o1)NC(=O)c1ccc(Br)o1 (stereo not given),inhibition,[1],2% (inactive)
CCc1nnc(NC(=O)c2cccs2)s1,inhibition,[1],5% (inactive)
CCCn1c(SCC(=O)Nc2cccc(C(=O)OCC)c2)nnc1-c1ccoc1C,inhibition,[1],2% (inactive)
CCC1=[N+]([O-])C(C)(/C(C)=N\O)N(O)C1(C)C (stereo not given),inhibition,[1],inactive
CN(c1nc2ccccc2n2c(-c3ccco3)nnc12)S(=O)(=O)c1ccccc1,inhibition,[1],48% (active)
c1coc(-c2nc3nc4ccccc4n3nc2-c2ccco2)c1,inhibition,[1],4% (inactive)
CC(=O)Nc1ccc(S(=O)(=O)N2CCCC2C(=O)O)cc1 (stereo not given),inhibition,[1],inactive
CCOc1cccc(-n2nnnc2-c2ccc(OC)cc2)c1,inhibition,[1],"4.5% [measured here: pilot screen trials, stronger effect = higher value]"
same,outcome,[1],inactive
O=C(Cc1cccs1)N1CCCC(c2nc(-c3ccc(S(=O)(=O)N4CCCC4)cc3)no2)C1 (stereo not given),inhibition,[1],inactive
CCOC(=O)c1ccc(N2C(=O)CC(N3CCC(C(=O)OCC)CC3)C2=O)cc1 (stereo not given),inhibition,[1],inactive
O=C(NC12CC3CC(CC(C3)C1)C2)N1CCCC(CO)C1 (stereo not given),inhibition,[1],inactive
CC(=O)Oc1cc2c(C(=O)NCCN3CCOCC3)c(C)oc2c2ccccc12,inhibition,[1],inactive
CN(C)c1ccc(NC(=O)c2ccncc2)c2ccccc12,inhibition,[1],"0% [measured here: pilot screen trials, stronger effect = higher value]"
same,outcome,[1],inactive
Cn1c(=O)[nH]c(=O)c2c1nc(CN1CCN(c3ccccc3F)CC1)n2CCc1ccccc1,inhibition,[1],inactive
Cc1cc(C)n(C(=O)c2ccc(C)c(S(=O)(=O)N3CCOCC3)c2)n1,inhibition,[1],inactive
COc1ccc(-c2c3c(=O)n(C)c(=O)n(C)c3cn2NC(C)=O)cc1,inhibition,[1],20% (inactive)
COc1ccc(C2C3=C(OC(C)=O)c4ccccc4C3=Nc3c2c(=O)n(C)c(=O)n3C)cc1 (stereo not given),inhibition,stronger effect = higher value,70% (active)
same,inhibition,[2],3.5%
Cc1cccc(C2c3c(n(C)c(=O)n(C)c3=O)N=C3c4ccccc4C(=O)C32)c1 (stereo not given),inhibition,stronger effect = higher value,4% (inactive)
same,inhibition,[2],1%
